Rtt109 HAT inh: blocks Candida albicans Rtt109/Vps75 acetyltransferase activity | purified Rtt109/Vps75, ThioGlo CoA-SH fluorescence, 4 h | inhibition, % at 34.9 µM | 330,000 tested, 0.16% active | AID 540336;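 active means inhibition of at least 50% in every replicate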
ALR inh: inhibitors of human sulfhydryl oxidase ALR | P55789 | purified ALR, DTT oxidation, H2O2 HRP-luminol luminescence | inhibition, % (test concentration not listed) | 290,000 tested, 3.8% active | AID 485317;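 active means mean replicate inhibition above about 79%, with every replicate also reaching it, limit read from the data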
Target sequence (P55789 whole entry, looked up): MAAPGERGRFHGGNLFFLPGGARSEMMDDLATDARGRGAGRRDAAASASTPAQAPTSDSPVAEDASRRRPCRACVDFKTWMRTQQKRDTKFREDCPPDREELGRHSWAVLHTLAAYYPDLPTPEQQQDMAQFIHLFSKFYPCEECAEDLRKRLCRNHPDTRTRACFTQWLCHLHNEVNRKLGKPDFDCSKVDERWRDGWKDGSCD
LANA-H2B inh: blocks KSHV LANA binding to histone H2A/H2B. Q9QR71. cell-free LANA-H2A/H2B peptide, fluorescence polarization. inhibition, % (test concentration not listed). 320,000 tested, 0.6% active; in the data active means inhibition mostly above about 10%, no sharp cut-off; inactive means mostly below about 6.7%
PRMT1 FP inh: inhibitors of human PRMT1; Q99873; recombinant PRMT1, activity-based probe fluorescence polarization; inhibition, % at 2.79 µM; 370,000 tested, 1.3% active; AID 652257;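 active means inhibition above about 21% made by adding two undisclosed values, limit read from the data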
rCAG RNA binder: molecules binding r(CAG) RNA repeats. r(CAG) RNA repeat, TO-PRO-1 dye displacement fluorescence. inhibition, % at 3 µM. 370,000 tested, 1.3% active;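 active means inhibition above the plate cutoff, the mean of all test compounds on that plate plus 3 SD, cut at about 35% in these data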;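 further: 0% = DMSO alone and 100% = 100 µM mitoxantrone as full dye displacement; higher means more dye released from RNA so lower well fluorescence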
ABHD5 PLIN5 PPI: ABHD5-PLIN5 protein interaction inhibition | Q00G26+Q8WTS1 | Split G. princeps luciferase complementation, luminescence, 4 h | inhibition, % at 4 µM | 360,000 tested, 0.78% active | AID 602281;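 active means inhibition above the mean inhibition across every tested compound plus 3 SD, cut at about 22% in these data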;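 further: 0% = DMSO only wells and the 100% control is not disclosed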
ABHD5-PLIN5 conf: ABHD5-PLIN5 interaction inhibition, confirmed; shares compounds with ABHD5 PLIN5 PPI; biochemical ABHD5-PLIN5 interaction, luminescence; inhibition, % at 4 µM; 2,200 tested, 67% active; AID 651612; in the data active means inhibition above about 23%;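 further: 0% = DMSO vehicle wells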
HNF4 counter: HNF4 split-luciferase signal hit, counter-screen; shares compounds with ABHD5 PLIN5 PPI; HNF4 dimerization, luminescence, biochemical; inhibition, % at 4 µM; 2,200 tested, 77% active; AID 651674;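 active means mean inhibition across replicate wells exceeding the computed hit threshold, cut at about 13% in these data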;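 further: light from luciferase halves that rejoin when HNF4 fusion proteins dimerize; 0% = DMSO only wells and the 100% control is not given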
Target sequence (P41235 whole entry, looked up, the tested form may be a part): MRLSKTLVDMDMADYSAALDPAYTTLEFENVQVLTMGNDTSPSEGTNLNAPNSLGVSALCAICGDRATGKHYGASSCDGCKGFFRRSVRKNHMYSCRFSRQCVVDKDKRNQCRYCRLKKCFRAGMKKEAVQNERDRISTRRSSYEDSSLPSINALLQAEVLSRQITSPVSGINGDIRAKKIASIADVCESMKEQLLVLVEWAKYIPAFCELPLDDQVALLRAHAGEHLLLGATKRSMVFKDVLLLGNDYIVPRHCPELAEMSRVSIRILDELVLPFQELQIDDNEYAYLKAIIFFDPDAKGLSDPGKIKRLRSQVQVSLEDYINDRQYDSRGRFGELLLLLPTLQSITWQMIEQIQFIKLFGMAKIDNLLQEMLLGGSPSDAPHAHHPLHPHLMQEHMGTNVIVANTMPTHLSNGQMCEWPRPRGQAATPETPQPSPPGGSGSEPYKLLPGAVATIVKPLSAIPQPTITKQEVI
An asterisk follows results filed as active; . = no result given; ! = repeats disagree. A selection: hits, their analogues and other compounds. The true share with any hit is near 5.9%.

SMILES | Rtt109 HAT inh | ALR inh | LANA-H2B inh | PRMT1 FP inh | rCAG RNA binder | ABHD5 PLIN5 PPI | ABHD5-PLIN5 conf | HNF4 counter
Cc1ccccc1-n1c(O)c(C(c2ccncc2)c2c(O)n(-c3ccccc3C)c(=O)[nH]c2=O)c(=O)[nH]c1=O | 1 | 12 | 2 | 1 | 1 | 26* | 55* | 66*
CCC(NC(=O)OCc1ccccc1)P(=O)(Oc1ccccc1)Oc1ccccc1 (stereo not drawn) | . | . | . | 0 | -1 | . | . | .
CC1=CC2/C=C(\C)CCC(O)C(O)/C=C/C(=O)C23C(=O)NC(CC(C)C)C3C1C (stereo not drawn) | 3 | 11 | 3 | . | . | 65* | 90* | 103*
CC1CN=C(NCCc2ccccc2)S1 (stereo not drawn) | -13 | . | 2 | -1 | 1 | -2 | . | .
N#CC1=C(N)Oc2c(c(=O)sc3ccccc23)C1c1cccnc1 (stereo not drawn) | -6 | 4 | -5 | -1 | 1 | 2 | . | .
CCCCCCC(=O)c1c(O)n(-c2ccc(OC)cc2)c(=O)[nH]c1=O (tested in a mixture with another compound) | -6 | -2 | -1 | -1 | 6 | -2 | . | .
Clc1ccccc1CN1CCN(c2ccccc2)CC1 | 3 | 99* | 8 | 1 | -3 | -7 | . | .
N#CC(C#N)=NNc1ccc(-n2ccc(C(F)(F)F)n2)cc1 | -9 | 33 | 2 | -2 | 32 | 58* | 83* | 71*
CCOC(=O)[C@]12Cc3cc(C)ccc3[C@H]1N(C(C)C)C(=O)c1ccccc12 | . | . | . | -2 | 0 | 26* | 25* | 21*
CCCCCN1C(=O)c2ccccc2[C@@]2(C(=O)OCC)Cc3cc(OC)ccc3[C@@H]12 | . | . | . | 7 | -1 | 25* | 14 | 12
Oc1ccc(/C=N/NP(=S)(c2ccccc2)c2ccccc2)cc1O | 8 | 99* | 3 | 1 | 16 | 0 | . | .
Cc1cccc(-n2c(O)c(C=Nc3ccc(Br)cn3)c(=O)[nH]c2=O)c1 | -3 | -2 | -3 | 0 | 2 | 24* | 7 | 28*
CCOc1ccc(C(C)=O)cc1Cn1ccsc1=N | 1 | -7 | 2 | 3 | 1 | 11 | . | .
CCCNC(=O)N1[C@H]2CC[C@@H]1C(C(=O)OC)=C(c1ccc3ccccc3c1)C2 | 10 | 13 | -1 | . | . | 4 | . | .
C[Se]C[C@@H](N)C(=O)O | 1 | -3 | 2 | 9 | 5 | -13 | . | .
COc1cc(/C=C/[N+](=O)[O-])ccc1O | 15 | 43 | 7 | 15 | 16 | 70* | 86* | 93*
Cc1ccc(N2C(=O)NC(=O)/C(=C/c3cnc(-c4ccccc4)nc3)C2=O)cc1C | 5 | 8 | -2 | 7 | 19 | 33* | 87* | 73*
Cc1cccc(N2C(=O)NC(=O)/C(=C/c3ccc(N4CCOCC4)cc3)C2=O)c1 | 11 | 97* | 0 | 7 | 10 | 22* | . | .
O=C1NC(=O)N(c2ccc3c(c2)OCO3)C(=O)/C1=C\c1ccc(-c2ccccc2C(=O)O)o1 | -5 | . | 1 | 8 | 6 | 30* | 78* | 89*
CN1C(=O)C(=Cc2cccnc2)C(=O)N(C)C1=O | 4 | 10 | -1 | 14 | -2 | 27* | 37* | 49*
O=c1c2ccccc2[nH]c(=S)n1-c1ccc2c(c1)OCO2 | -4 | 59 | 3 | -2 | 1 | -2 | . | .
CN1C(=O)C(=Cc2ccc(OCC(=O)Nc3ccccc3)cc2)C(=O)N(C)C1=O | . | 62 | 3 | . | . | 50* | 12 | 28*
COc1ccccc1NC(=O)c1cn(CCC#N)nc1-c1cccc(Cl)c1 | -1 | -9 | -1 | -8 | -2 | 4 | . | .
Cc1cc(C)n(-c2ccc(NN=C(C#N)C#N)cc2)n1 | 20 | 98* | 0 | 3 | 19 | 44* | 49* | 43*
CC1=C(N2CC2)C(=O)C(CO)=C(N2CC2)C1=O | -3 | . | . | 2 | 3 | -8 | . | .
SMILES | Rtt109 HAT inh | ALR inh | LANA-H2B inh | PRMT1 FP inh | rCAG RNA binder | ABHD5 PLIN5 PPI | ABHD5-PLIN5 conf | HNF4 counter
CN1C(=O)C(=Cc2ccccc2OCc2ccc(C(=O)O)cc2)C(=O)N(C)C1=O | 2 | 26 | 3 | 18 | 1 | 15 | . | .
CN(C)c1ccc(/C=C/c2cc[n+](C)c3ccccc23)cc1 | 181*! | . | . | 1 | 17 | 23* | 31* | 30*
O=C1NC(=O)N(c2ccc3c(c2)OCO3)C(=O)/C1=C\c1ccsc1 | . | 37 | 3 | 3 | 4 | 25* | 66* | 56*
COc1cc(C=C2C(=O)NC(=O)NC2=O)ccc1OCc1ccc([N+](=O)[O-])cc1 | -7 | . | . | 14 | -2 | 9 | . | .
O=C(NCCN1CCC2(CC1)C(=O)NCN2c1ccccc1)C(c1ccccc1)c1ccccc1 | . | . | . | -2 | 1 | . | . | .
CCN(CC)c1ccc(N=Cc2c(O)[nH]c(=O)[nH]c2=O)cc1 | 0 | 35 | 3 | 31* | 17 | -8 | . | .
O=C1NC(=O)N(Cc2ccco2)C(=O)/C1=C/c1ccc(-c2cccc([N+](=O)[O-])c2)o1 | -6 | 54 | 6 | . | . | 20 | . | .
C=C1C(=O)O[C@@H]2C[C@@H](C)[C@@H]3C=CC(=O)[C@@]3(C)[C@@H](O)[C@H]12 | 4 | 56 | -9 | 4 | 3 | 82* | 91* | 90*
CCOC(=O)[C@]12Cc3cc(C)ccc3[C@H]1N(C1CCCCC1)C(=O)c1cc(OC)ccc12 | . | . | . | 3 | 4 | 61* | 43* | 54*
COc1ccc(C(=O)O)cc1OC | -8 | . | . | 4 | -1 | 4 | . | .
Cc1ccc(OC(=O)N(C)C[C@H]2OCc3cnnn3CCCC(=O)N([C@@H](C)CO)C[C@H]2C)cc1 | . | . | . | 0 | 0 | 4 | . | .
CN(C)P1(N(C)C)=Nc2c(c(N)nn2C)C(c2ccccc2)=N1 | 11 | 86* | -2 | 3 | 3 | 3 | . | .
O=C(O)c1cc2ccccc2n1C1CCN(Cc2ccccc2)CC1 | . | . | . | -1 | 7 | . | . | .
O=C1NC(=O)C(=Cc2ccc(Cl)cc2)C(=O)N1 | . | . | . | 14 | 2 | 27* | 76* | 75*
COC(=O)C1C(c2ccc(F)cc2)CC2CCC1N2C (stereo not drawn) | . | . | . | 3 | 1 | . | . | .

Screens (PubChem)
